Records with an inconclusive call do not appear. The source made the active and inactive calls. How the source made its calls, unless noted: active means hit-call score of the fitted dose curve at least 0.9, where 1 is the maximum; inactive means score below 0.9.
How the values were obtained:
[1] = target: Myc proto-oncogene protein (Homo sapiens) (UniProt P01106); assay: ATG_Myc_CIS: Attagene CIS-FACTORIAL HepG2 Assay for human Myelocytomatosis (Myc) Proto-Oncogene Transcription Factor (AID 2282990); conditions: HepG2, Attagene cis-reporter transcription factor activity; actives raise or lower the signal
Method in brief: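 After 24 h chemical treatment of HepG2 cells carrying multiplexed cis-regulated reporter constructs, reporter transcripts quantified by RT-PCR and capillary electrophoresis of fluorescent fragments. Gain or loss fitted against DMSO baseline.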

[2] = ATG_NRF2_ARE_CIS: Attagene CIS-FACTORIAL HepG2 Assay for human Nuclear Factor Erythroid 2 Related Factor 2 (NFR2) response to Antioxidant Response Elements (ARE) (AID 2282992); conditions: HepG2 Attagene ARE/NRF2 reporter, transcription factor activity; actives raise or lower the signal;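 on AC50: reporter mRNA level measured by RT-PCR and capillary electrophoresis fluorescence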
Method in brief: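 HepG2 cells transiently transfected with multiplexed cis-regulated reporter transcription units measure endogenous transcription factor activity. Reporter mRNA at 24 h is quantified by RT-PCR, fluorescent labelling and capillary electrophoresis, with bidirectional fitting relative to DMSO.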

[3] = ATG_Oct_MLP_CIS: Attagene CIS-FACTORIAL HepG2 Assay for human Octamer-Binding Transcription Factor (Oct) (AID 2282993); conditions: HepG2 Attagene cis-factorial Oct reporter, mRNA; actives raise or lower the signal
Method in brief: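 HepG2 cells transiently transfected with cis-element-driven reporter transcription units (endogenous TF activity); 24 h compound exposure. Reporter mRNA quantified by RT-PCR, 6-FAM labelling, HpaI digestion and capillary electrophoresis; bidirectional fit versus DMSO baseline.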

[4] = target: Cellular tumor antigen p53 (Homo sapiens) (UniProt P04637); assay: ATG_p53_CIS: Attagene CIS-FACTORIAL HepG2 Assay for human p53 Transcription Factor (AID 2282994); conditions: HepG2 p53 cis-element reporter, Attagene mRNA; actives raise or lower the signal
Method in brief: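 HepG2 cells transiently transfected with multiplexed cis-regulated reporter transcription units read endogenous TF activity. After 24 h compound exposure, reporter mRNA was quantified by RT-PCR, fluorescent labelling, HpaI digestion and capillary electrophoresis; bidirectional fits versus DMSO baseline.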

[5] = BSK_3C_TissueFactor: BioMAP Diversity Plus: 3C Assay for Tissue Factor Biomarker Activity (AID 2282997); conditions: BioMAP 3C HUVEC, tissue factor biomarker readout; actives raise or lower the signal
Method in brief: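 Values derive from bidirectional curve fitting against DMSO of Tissue Factor ELISA signals, taken 24 h after dosing primary human umbilical vein endothelial cells.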

[6] = BSK_3C_uPAR: BioMAP Diversity Plus: 3C Assay for Urokinase-type plasminogen activator receptor (uPAR) Biomarker Activity (AID 2282998); conditions: BioMAP 3C HUVEC, uPAR biomarker ELISA; actives raise or lower the signal
Method in brief: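 Primary human umbilical vein endothelial cells, 3C system; surface uPAR measured by ELISA 24 h after dosing. Cytotoxicity via SRB total protein in parallel cultures; bidirectional fit against DMSO.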

[7] = BSK_3C_VCAM1: BioMAP Diversity Plus: 3C Assay for Vascular cell adhesion molecule 1 (VCAM1) Biomarker Activity (AID 2282999); conditions: BioMAP 3C HUVEC, VCAM1 ELISA, cytokine-stimulated; actives raise or lower the signal
Method in brief: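 Endothelial cells from human umbilical vein are treated with test chemical. At 24 h, VCAM-1 is measured by ELISA, and responses in either direction are fitted relative to DMSO.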

[8] = BSK_4H_Eotaxin3: BioMAP Diversity Plus: 4H Assay for Eotaxin 3 Biomarker Activity (AID 2283000); conditions: primary human endothelial cells (HUVEC); actives raise or lower the signal
Method in brief: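 Endothelial primary cells (human umbilical vein) exposed to compound for 24 h. ELISA detection of Eotaxin-3.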

[9] = target: human Peroxisome Proliferator-activated Receptor alpha (PPARa), PPARA (gene 5465) (UniProt Q07869); assay: ATG_PPARa_TRANS: Attagene TRANS-FACTORIAL HepG2 Assay for human Peroxisome Proliferator-activated Receptor alpha (PPARa) (AID 2283001; active means hit-call score of the fitted dose curve at least 0.9, where 1 is the maximum)
Method in brief: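 Read-out is fluorescence of reporter cDNA fragments resolved by capillary electrophoresis after RT-PCR. Human HepG2 liver cells carried transfected PPARa-Gal4 chimera and GAL4-UAS reporter units, treated 24 h; activity scored as increase over DMSO.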

[10] = read-out: Intercellular Adhesion Molecule 1 (ICAM1), ICAM1 (gene 3383); assay: BSK_3C_ICAM1: BioMAP Diversity Plus: 3C Assay for Intercellular Adhesion Molecule 1 (ICAM1) Biomarker Activity (AID 2283003); conditions: primary human endothelial cells (HUVEC); actives raise or lower the signal
Method in brief: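 HUVEC primary cells stimulated under 3C conditions; ICAM1 measured by ELISA 24 h after compound dosing. Curves fitted bidirectionally against the DMSO baseline. Overt cytotoxicity checked by SRB staining of parallel cultures.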

[11] = BSK_3C_Proliferation: Cell Proliferation Assessment in the BioMAP Diversity Plus: 3C Assay (AID 2283006); conditions: primary human endothelial cells (HUVEC);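 on AC50: potency may reflect either rise or fall in cell number versus DMSO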
Method in brief: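 Subconfluent HUVEC (3C system) cultured with chemical; relative cell number read at 48 h by sulforhodamine B total-protein staining (0.1% SRB after 10% TCA fixation, 560 nm). Bidirectional fit relative to DMSO.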

[12] = target: human Retinoic Acid Receptor gamma (RARg), RARG (gene 5916) (UniProt P13631); assay: ATG_RARg_TRANS: Attagene TRANS-FACTORIAL HepG2 Assay for human Retinoic Acid Receptor gamma (RARg) (AID 2283009; active means hit-call score of the fitted dose curve at least 0.9, where 1 is the maximum)
Method in brief: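 HepG2 transiently transfected with GAL4-UAS reporter units and chimeric NR-Gal4 constructs; 24 h compound exposure. Reporter mRNA quantified by RT-PCR, FAM labeling, HpaI digestion and capillary electrophoresis; gain-of-signal versus DMSO.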

[13] = ATG_NF_kB_CIS: Attagene CIS-FACTORIAL HepG2 Assay for human Nuclear Factor Kappa B (NF-kB) (AID 2282991); conditions: HepG2 Attagene cis-factorial NF-kB reporter mRNA; actives raise or lower the signal
Method in brief: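 HepG2 cells transfected with cis-promoter-driven reporter units, so endogenous transcription factor activity is measured. Reporter mRNA quantified 24 h after dosing by RT-PCR and capillary electrophoresis, with bidirectional fitting against DMSO.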

[14] = target: human Peroxisome Proliferator-activated Receptor delta (PPARd), PPARD (gene 5467) (UniProt Q03181); assay: ATG_PPARd_TRANS: Attagene TRANS-FACTORIAL HepG2 Assay for human Peroxisome Proliferator-activated Receptor delta (PPARd) (AID 2283002; active means hit-call score of the fitted dose curve at least 0.9, where 1 is the maximum)
Method in brief: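 Read-out is induced reporter mRNA, quantified by RT-PCR with fluorescent labelling and capillary electrophoresis after 24 h dosing. Cells are HepG2 transiently carrying multiple GAL4-UAS reporter units driven by exogenous NR-GAL4 chimeras; DMSO serves as baseline.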

[15] = target: Nuclear receptor subfamily 1 group I member 2 (Homo sapiens) (UniProt O75469); assay: ATG_PXR_TRANS: Attagene TRANS-FACTORIAL HepG2 Assay for human Pregnane X Receptor (PXR) (AID 2283008; active means hit-call score of the fitted dose curve at least 0.9, where 1 is the maximum)
Method in brief: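 HepG2 cells transiently transfected with multiple reporter units, here a PXR-GAL4 chimera driving a GAL4-UAS reporter; 24 h compound exposure. Reporter mRNA measured by RT-PCR, FAM labelling and capillary electrophoresis; gain of signal fitted against DMSO baseline.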

[16] = target: human RAR-related Orphan Receptor beta (RORb), RORB (gene 6096) (UniProt Q92753); assay: ATG_RORb_TRANS: Attagene TRANS-FACTORIAL HepG2 Assay for human RAR-related Orphan Receptor beta (RORb) (AID 2283010; active means hit-call score of the fitted dose curve at least 0.9, where 1 is the maximum)
Method in brief: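 HepG2 cells transiently transfected with GAL4-UAS reporter units expressing chimeric NR-Gal4 protein; reporter mRNA measured 24 h after dosing by RT-PCR, 6-FAM labelling and capillary electrophoresis. Gain-of-signal fitted relative to DMSO baseline.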

[17] = target: human RAR-related Orphan Receptor gamma (RORg), RORC (gene 6097) (UniProt P51449); assay: ATG_RORg_TRANS: Attagene TRANS-FACTORIAL HepG2 Assay for human RAR-related Orphan Receptor gamma (RORg) (AID 2283011; active means hit-call score of the fitted dose curve at least 0.9, where 1 is the maximum)
Method in brief: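 Activity is scored as increase in GAL4-UAS reporter mRNA over DMSO, detected by fluorescent RT-PCR and capillary electrophoresis in HepG2 cells transiently expressing a RORg-Gal4 chimera, 24 h after dosing.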

[18] = target: Peroxisome proliferator-activated receptor gamma (Homo sapiens) (UniProt P37231); assay: ATG_PPARg_TRANS: Attagene TRANS-FACTORIAL HepG2 Assay for human Peroxisome Proliferator-activated Receptor-gamma (PPARg) (AID 2283007; active means hit-call score of the fitted dose curve at least 0.9, where 1 is the maximum)
Method in brief: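 HepG2 cells are transiently transfected with GAL4-UAS reporter units driven by chimeric NR-Gal4 fusions and dosed for 24 h. Reporter mRNA is quantified by RT-PCR, 6-FAM labelling, HpaI digestion and capillary electrophoresis. Induction is scored against DMSO.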

[19] = target: Retinoic acid receptor alpha (Homo sapiens) (UniProt P10276); assay: ATG_RARa_TRANS: Attagene TRANS-FACTORIAL HepG2 Assay for human Retinoic Acid Receptor alpha (RARa) (AID 2283005; active means hit-call score of the fitted dose curve at least 0.9, where 1 is the maximum)
Method in brief: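 Reporter transcripts, measured by RT-PCR with fluorescent labeling and capillary electrophoresis after 24 h dosing, reflect activity of an exogenous human RARa–GAL4 fusion in transiently transfected HepG2. Fitted for increase relative to DMSO.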

Measured: AC50

Chain of Myc proto-oncogene protein (Homo sapiens) (P01106 whole entry, looked up, the tested form may be a part): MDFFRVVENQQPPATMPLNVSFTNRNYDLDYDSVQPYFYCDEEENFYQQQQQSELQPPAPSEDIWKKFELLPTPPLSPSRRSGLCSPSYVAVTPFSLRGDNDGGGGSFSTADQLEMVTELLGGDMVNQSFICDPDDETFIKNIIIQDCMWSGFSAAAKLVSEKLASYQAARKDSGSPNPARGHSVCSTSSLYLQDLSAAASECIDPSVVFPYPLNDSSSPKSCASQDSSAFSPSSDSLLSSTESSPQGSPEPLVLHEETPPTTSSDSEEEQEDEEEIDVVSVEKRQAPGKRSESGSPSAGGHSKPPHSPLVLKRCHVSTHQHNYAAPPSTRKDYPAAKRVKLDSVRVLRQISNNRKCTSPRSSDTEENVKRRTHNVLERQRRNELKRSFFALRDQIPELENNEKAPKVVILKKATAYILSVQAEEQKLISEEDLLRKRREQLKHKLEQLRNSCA
Chain of human Peroxisome Proliferator-activated Receptor delta (PPARd), PPARD (gene 5467) (Q03181 whole entry, looked up, the tested form may be a part): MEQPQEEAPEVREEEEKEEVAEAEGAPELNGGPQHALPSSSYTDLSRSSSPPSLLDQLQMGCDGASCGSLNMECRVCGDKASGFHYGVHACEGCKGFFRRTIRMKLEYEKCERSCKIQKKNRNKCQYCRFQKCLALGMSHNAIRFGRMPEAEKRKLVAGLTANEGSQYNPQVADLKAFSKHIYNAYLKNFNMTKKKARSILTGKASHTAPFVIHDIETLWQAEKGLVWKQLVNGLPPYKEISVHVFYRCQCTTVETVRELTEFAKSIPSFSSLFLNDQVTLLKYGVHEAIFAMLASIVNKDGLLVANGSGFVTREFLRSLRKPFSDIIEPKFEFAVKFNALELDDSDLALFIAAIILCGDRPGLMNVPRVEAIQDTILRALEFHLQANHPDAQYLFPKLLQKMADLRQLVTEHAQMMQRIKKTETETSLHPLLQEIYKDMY
Chain of Cellular tumor antigen p53 (Homo sapiens) (P04637 whole entry, looked up): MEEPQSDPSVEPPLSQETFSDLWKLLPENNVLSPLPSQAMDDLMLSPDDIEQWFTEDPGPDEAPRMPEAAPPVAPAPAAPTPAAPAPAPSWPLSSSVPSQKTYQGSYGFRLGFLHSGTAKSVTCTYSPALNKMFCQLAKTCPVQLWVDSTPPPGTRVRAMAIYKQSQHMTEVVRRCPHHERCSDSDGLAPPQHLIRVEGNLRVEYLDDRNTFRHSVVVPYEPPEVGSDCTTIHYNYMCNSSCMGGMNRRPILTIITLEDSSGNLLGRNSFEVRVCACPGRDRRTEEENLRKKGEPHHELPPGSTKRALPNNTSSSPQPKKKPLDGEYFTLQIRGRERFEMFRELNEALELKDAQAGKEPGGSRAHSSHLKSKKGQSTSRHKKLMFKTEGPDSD
Chain of human Peroxisome Proliferator-activated Receptor alpha (PPARa), PPARA (gene 5465) (Q07869 whole entry, looked up, the tested form may be a part): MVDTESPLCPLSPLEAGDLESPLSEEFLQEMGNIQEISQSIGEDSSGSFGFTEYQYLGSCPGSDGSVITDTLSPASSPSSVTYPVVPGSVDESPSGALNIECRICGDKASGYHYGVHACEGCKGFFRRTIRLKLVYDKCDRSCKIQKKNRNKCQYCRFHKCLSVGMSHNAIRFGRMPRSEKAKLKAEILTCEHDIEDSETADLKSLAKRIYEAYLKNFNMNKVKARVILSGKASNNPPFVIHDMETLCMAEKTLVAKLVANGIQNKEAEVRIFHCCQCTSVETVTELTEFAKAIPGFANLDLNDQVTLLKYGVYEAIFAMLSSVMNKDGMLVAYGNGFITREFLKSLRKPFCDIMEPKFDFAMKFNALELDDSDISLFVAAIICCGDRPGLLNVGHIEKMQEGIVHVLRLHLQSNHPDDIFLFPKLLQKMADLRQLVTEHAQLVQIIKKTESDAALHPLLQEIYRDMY
Chain of Peroxisome proliferator-activated receptor gamma (Homo sapiens) (P37231 whole entry, looked up, the tested form may be a part): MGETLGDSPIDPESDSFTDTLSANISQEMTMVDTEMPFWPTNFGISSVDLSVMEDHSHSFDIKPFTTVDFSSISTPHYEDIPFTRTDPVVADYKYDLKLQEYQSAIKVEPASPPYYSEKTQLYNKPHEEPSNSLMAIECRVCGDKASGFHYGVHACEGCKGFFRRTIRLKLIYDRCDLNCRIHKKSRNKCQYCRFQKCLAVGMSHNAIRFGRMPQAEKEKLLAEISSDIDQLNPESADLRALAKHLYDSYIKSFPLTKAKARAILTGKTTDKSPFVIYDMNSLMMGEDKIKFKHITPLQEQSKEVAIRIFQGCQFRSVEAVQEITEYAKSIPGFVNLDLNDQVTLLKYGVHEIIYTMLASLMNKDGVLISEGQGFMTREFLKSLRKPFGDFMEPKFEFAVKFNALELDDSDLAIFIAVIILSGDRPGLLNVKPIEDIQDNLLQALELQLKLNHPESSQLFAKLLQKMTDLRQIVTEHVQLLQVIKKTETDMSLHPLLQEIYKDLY
Chain of Nuclear receptor subfamily 1 group I member 2 (Homo sapiens) (O75469 whole entry, looked up, the tested form may be a part): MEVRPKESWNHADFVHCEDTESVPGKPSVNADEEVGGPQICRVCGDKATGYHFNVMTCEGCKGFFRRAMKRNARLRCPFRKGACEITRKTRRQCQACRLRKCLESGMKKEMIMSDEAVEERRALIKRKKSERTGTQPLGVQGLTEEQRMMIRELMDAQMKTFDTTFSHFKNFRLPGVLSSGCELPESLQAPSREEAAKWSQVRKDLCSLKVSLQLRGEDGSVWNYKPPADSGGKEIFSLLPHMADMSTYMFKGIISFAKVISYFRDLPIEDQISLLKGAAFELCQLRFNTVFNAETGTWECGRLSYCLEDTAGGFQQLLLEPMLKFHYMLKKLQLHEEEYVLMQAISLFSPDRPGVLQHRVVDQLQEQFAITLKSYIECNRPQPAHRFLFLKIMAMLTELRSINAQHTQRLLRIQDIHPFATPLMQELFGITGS
Chain of human Retinoic Acid Receptor gamma (RARg), RARG (gene 5916) (P13631 whole entry, looked up, the tested form may be a part): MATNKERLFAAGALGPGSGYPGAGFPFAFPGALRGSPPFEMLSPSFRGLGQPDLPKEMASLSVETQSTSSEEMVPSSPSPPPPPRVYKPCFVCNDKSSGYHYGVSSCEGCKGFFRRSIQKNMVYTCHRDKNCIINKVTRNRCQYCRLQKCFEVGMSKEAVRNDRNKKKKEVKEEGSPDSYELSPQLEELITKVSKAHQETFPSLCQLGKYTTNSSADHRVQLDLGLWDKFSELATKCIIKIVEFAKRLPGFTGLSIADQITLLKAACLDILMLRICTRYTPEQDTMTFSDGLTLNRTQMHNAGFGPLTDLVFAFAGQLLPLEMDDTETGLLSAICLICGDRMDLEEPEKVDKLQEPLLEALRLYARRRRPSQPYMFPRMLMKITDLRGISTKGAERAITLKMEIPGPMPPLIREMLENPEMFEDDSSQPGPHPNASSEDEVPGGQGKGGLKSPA
Chain of human RAR-related Orphan Receptor gamma (RORg), RORC (gene 6097) (P51449 whole entry, looked up, the tested form may be a part): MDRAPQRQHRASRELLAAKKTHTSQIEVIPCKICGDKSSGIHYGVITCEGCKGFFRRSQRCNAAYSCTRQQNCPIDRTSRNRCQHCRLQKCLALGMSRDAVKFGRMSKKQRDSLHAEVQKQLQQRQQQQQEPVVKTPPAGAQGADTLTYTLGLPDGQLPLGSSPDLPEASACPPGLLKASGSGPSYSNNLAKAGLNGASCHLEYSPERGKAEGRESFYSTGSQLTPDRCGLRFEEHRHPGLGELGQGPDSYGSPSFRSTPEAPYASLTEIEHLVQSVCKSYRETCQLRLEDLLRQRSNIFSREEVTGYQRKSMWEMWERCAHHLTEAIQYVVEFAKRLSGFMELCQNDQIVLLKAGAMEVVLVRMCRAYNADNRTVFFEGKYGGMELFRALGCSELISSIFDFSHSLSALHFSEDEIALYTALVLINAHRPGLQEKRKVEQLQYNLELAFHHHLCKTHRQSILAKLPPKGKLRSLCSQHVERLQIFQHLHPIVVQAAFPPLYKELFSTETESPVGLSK
Chain of human RAR-related Orphan Receptor beta (RORb), RORB (gene 6096) (Q92753 whole entry, looked up, the tested form may be a part): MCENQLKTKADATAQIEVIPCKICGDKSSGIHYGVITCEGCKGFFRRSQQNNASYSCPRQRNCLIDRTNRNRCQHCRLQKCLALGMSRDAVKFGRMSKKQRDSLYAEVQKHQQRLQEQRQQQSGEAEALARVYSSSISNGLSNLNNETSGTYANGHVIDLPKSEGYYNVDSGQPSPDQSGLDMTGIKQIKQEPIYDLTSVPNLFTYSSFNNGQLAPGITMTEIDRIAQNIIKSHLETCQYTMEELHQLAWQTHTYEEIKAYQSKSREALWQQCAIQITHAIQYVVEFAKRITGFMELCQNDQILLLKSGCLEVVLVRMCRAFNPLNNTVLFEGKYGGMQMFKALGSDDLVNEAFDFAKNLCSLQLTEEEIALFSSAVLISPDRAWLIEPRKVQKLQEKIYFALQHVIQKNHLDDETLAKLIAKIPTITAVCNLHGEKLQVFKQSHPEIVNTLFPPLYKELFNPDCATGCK
Chain of Retinoic acid receptor alpha (Homo sapiens) (P10276 whole entry, looked up, the tested form may be a part): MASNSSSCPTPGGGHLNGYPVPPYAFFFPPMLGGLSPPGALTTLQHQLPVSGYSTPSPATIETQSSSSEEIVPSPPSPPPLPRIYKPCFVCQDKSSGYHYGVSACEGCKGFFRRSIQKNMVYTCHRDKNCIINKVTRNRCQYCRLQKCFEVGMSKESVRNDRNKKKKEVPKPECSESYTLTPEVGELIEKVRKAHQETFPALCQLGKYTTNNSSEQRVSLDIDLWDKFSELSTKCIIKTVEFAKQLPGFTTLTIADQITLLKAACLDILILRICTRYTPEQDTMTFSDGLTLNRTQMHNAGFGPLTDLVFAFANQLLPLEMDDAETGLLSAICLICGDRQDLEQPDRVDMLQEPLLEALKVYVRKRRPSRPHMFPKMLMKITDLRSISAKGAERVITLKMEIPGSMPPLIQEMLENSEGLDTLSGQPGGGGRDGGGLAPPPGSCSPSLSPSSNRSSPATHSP

OCCCCO
not listed: [13] | [14] | [15] | [16] | [17] | [18] | [19]
inactive: all other assays above

ClCCN1CCOCC1
inactive: [1] | [13] | [2] | [4] | [14]

CC(C)=CC1C(C(=O)OCc2cccc(Oc3ccccc3)c2)C1(C)C (stereo not drawn)
active: [11] 20 µM | [15] 9.55 µM
not listed: [9] | [12] | [13] | [18] | [19]
inactive: all other assays above

Cc1ccccc1OP(=O)(Oc1ccccc1C)Oc1ccccc1C
inactive: [1] | [4] | [14] | [10] | [18]
active: [2] 8.48 µM | [3] 119 µM | [5] 5.08 µM | [6] 11.1 µM | [7] 11.8 µM | [8] 9.39 µM | [11] 8.31 µM

O=S1(=O)OC(c2cc(Br)c(O)c(Br)c2)(c2cc(Br)c(O)c(Br)c2)c2ccccc21
active: [2] 60.1 µM | [4] 126 µM | [18] 36.9 µM
inactive: [1] | [3] | [9] | [14] | [19] | [15] | [12]

From PubChem BioAssay (EPA / NIEHS)
